Reference: PubChem BioAssay (NCI)
The panel holds about 83,000 compounds, 20% with a hit somewhere; the sample as a whole holds those more often.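 In brief: 96-well plates, 48 h treatment, single concentration, percent growth endpoint.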 Unmarked numbers belong to inactive results. Active and inactive are the calls of the source. The calls were made as follows: active = growth percent below 10; inactive = the rest.

Columns and labels:
Assay in all cases: NCI-60 one-dose screen, 48 h (100 = growth as untreated, 0 = no growth, -100 = all killed)
Settings in all cases: 10 µM
SK-MEL-2 melanoma = system: SK-MEL-2 melanoma
EKVX NSCLC = system: EKVX NSCLC
SN12C renal = system: SN12C renal
UO-31 renal = system: UO-31 renal
TK-10 renal = system: TK-10 renal
ACHN renal = system: ACHN renal
CAKI-1 renal = system: CAKI-1 renal
A498 renal = system: A498 renal
CCRF-CEM leukemia = system: CCRF-CEM leukemia
MOLT-4 leukemia = system: MOLT-4 leukemia
RPMI-8226 leukemia = system: RPMI-8226 leukemia
OVCAR-8 ovarian = system: OVCAR-8 ovarian
OVCAR-5 ovarian = system: OVCAR-5 ovarian
OVCAR-4 ovarian = system: OVCAR-4 ovarian
SK-OV-3 ovarian = system: SK-OV-3 ovarian
IGROV1 ovarian = system: IGROV1 ovarian
OVCAR-3 ovarian = system: OVCAR-3 ovarian
HS 578T breast = system: HS 578T breast
NCI/ADR-RES ovarian = system: NCI/ADR-RES ovarian
SR leukemia = system: SR leukemia

SMILES	growth (SK-MEL-2 melanoma)	growth (EKVX NSCLC)	growth (SN12C renal)	growth (UO-31 renal)	growth (TK-10 renal)	growth (ACHN renal)	growth (CAKI-1 renal)	growth (A498 renal)	growth (CCRF-CEM leukemia)	growth (MOLT-4 leukemia)	growth (RPMI-8226 leukemia)	growth (OVCAR-8 ovarian)	growth (OVCAR-5 ovarian)	growth (OVCAR-4 ovarian)	growth (SK-OV-3 ovarian)	growth (IGROV1 ovarian)	growth (OVCAR-3 ovarian)	growth (HS 578T breast)	growth (NCI/ADR-RES ovarian)	growth (SR leukemia)
Nc1cccnc1/C=N/NC(=S)NCCNC(=O)c1ccc(-n2nc(-c3ccccc3O)nc2-c2ccccc2O)cc1	-4.94% (active)	2.53% (active)	5.7% (active)	-3.95% (active)	12.3%	2.89% (active)	4.97% (active)	73.7%	-6.46% (active)	11.8%	-3.08% (active)	14.6%	26.3%	22.1%	17.1%	12.5%	39.6%	34.6%	67.4%	–
C#CCNC(=O)CCC(=O)OC[C@]12CC[C@@H](C(=C)C)[C@@H]1C1CC[C@@H]3[C@@]4(C)CCCNC(C)(C)[C@@H]4CC[C@@]3(C)[C@]1(C)CC2 (stereo partly specified)	-66.1% (active)	2.91% (active)	19.2%	33.5%	11.6%	26.6%	17.3%	68.5%	-13.2% (active)	-3.06% (active)	–	-59.9% (active)	47.3%	30.3%	26.9%	-3.31% (active)	-71% (active)	14.4%	-75.1% (active)	-7.1% (active)
CN(CCF)c1ccc(/C=C/C(=O)c2ccc(N)cc2O)cc1	93%	93.8%	76.2%	53.2%	100%	79.3%	60.4%	115%	60.8%	58%	62.8%	70.6%	90%	68.8%	105%	94.3%	80.8%	112%	71.7%	–
N#Cc1c(-c2ccc(F)cc2)nc(SCc2ccc([N+](=O)[O-])cc2)nc1N1CCOCC1	87.4%	39.3%	74.6%	50.9%	84.2%	51%	35.9%	64.4%	77.2%	73.7%	80.3%	53.1%	92.1%	57.2%	44.5%	80.5%	69.7%	15.6%	41.6%	–
O=C(c1ccc(O)cc1)C1[C@H](c2ccccc2Br)[C@@H](c2ccccc2)NC12C(=O)Nc1ccc(Br)cc12 (stereo partly specified)	38.1%	32%	15.1%	35.8%	76.2%	37.9%	24.1%	80.5%	31.4%	11%	24.6%	48.6%	64.1%	51.4%	65.2%	18.4%	7.23% (active)	58.5%	64.9%	–
N#Cc1c(NC(=O)c2ccc(C(F)(F)F)cc2)sc2c1CCC(=O)C2	-57.9% (active)	-42.6% (active)	-31.9% (active)	-99.9% (active)	-53.7% (active)	-100% (active)	-21.7% (active)	2.58% (active)	7.92% (active)	9.79% (active)	–	-32.3% (active)	-80.6% (active)	-24.6% (active)	-54.1% (active)	-79.3% (active)	–	-27.1% (active)	-44.8% (active)	11.3%
COC1=C[C@@]23CCC(=O)N2CCc2cc4c(cc2[C@H]3[C@H]1OC(=O)C(C)(C)O)OCO4	104%	97.2%	96.5%	87.5%	97.7%	103%	95.6%	108%	99.3%	86.7%	–	109%	101%	98.6%	120%	103%	106%	98.1%	97.4%	96.1%
O=C(N/N=C/c1ccc(-c2cccc([N+](=O)[O-])c2)o1)c1[nH]c2ccc(Br)cc2c1-c1ccccc1	22.8%	54.4%	3.81% (active)	38.9%	40.4%	22.9%	21.4%	77.9%	-2.99% (active)	4.53% (active)	12%	-19.9% (active)	23.3%	45.5%	32.2%	33.7%	1.91% (active)	-2.96% (active)	-50.9% (active)	–
CN1C(=O)N(C)C2SC(N/N=C/c3ccccc3)=NC21 (stereo unspecified)	73.3%	90.7%	81.5%	65.4%	87.4%	96.3%	72.5%	81.7%	78.4%	54.9%	–	97.1%	94.4%	94.6%	95.7%	64.5%	25.1%	66.1%	44.6%	13.6%
COC[C@@H](CC(C)C)N=C1NC(=O)/C(=C/c2ccc3ncoc3c2)N1	-75.8% (active)	18%	15.1%	-8.68% (active)	36.5%	7.63% (active)	6.77% (active)	-9.51% (active)	15.2%	11.3%	0.955% (active)	12.4%	-11.6% (active)	53.7%	-40.8% (active)	7.9% (active)	-26.3% (active)	25.9%	20.3%	–
O=C(Nc1cc(Cl)cc(Cl)c1)Nc1cc(Cl)cc(Cl)c1	-48.4% (active)	-12% (active)	-34.3% (active)	-8.17% (active)	0.158% (active)	-19.4% (active)	-32.4% (active)	-18.3% (active)	-33.5% (active)	-36.2% (active)	-42.4% (active)	0.191% (active)	1.87% (active)	10.8%	-15.8% (active)	7.38% (active)	-31.5% (active)	-19.3% (active)	-24.1% (active)	–
CN1CCCN(Cc2ccc(C(=O)Nc3cccc(Nc4ccc5cc(O)ccc5n4)c3)cc2C(F)(F)F)CC1	111%	71.1%	86.8%	91.7%	134%	86.4%	74.7%	139%	-9.62% (active)	-6.61% (active)	-20.5% (active)	101%	131%	77.2%	116%	88.6%	76.9%	61.9%	90.7%	–
COc1ccccc1[C@H]1C(C(=O)c2ccc(Cl)cc2)C2(N[C@@H]1c1ccccc1)C(=O)Nc1ccccc12 (stereo partly specified)	-85.9% (active)	3.23% (active)	-89% (active)	1.13% (active)	8.59% (active)	-3.58% (active)	4.17% (active)	-19.2% (active)	4.07% (active)	-17.7% (active)	5.12% (active)	4.63% (active)	-24.8% (active)	24.8%	16.9%	-3.06% (active)	-42.7% (active)	-12.9% (active)	-69.7% (active)	–
CN1CCN(Cc2ccc(C(=O)Nc3cccc(Nc4ccc5cc(O)ccc5n4)c3)cc2C(F)(F)F)CC1	-95% (active)	-40.7% (active)	-64% (active)	-36.8% (active)	24%	-56.8% (active)	-28% (active)	148%	-37.1% (active)	-41.1% (active)	-51.3% (active)	4.28% (active)	-25% (active)	6.75% (active)	26.3%	-37.8% (active)	-58.9% (active)	–	28.6%	–
O=C1Nc2ccc(Cl)cc2/C1=C/c1cccc(OCc2ccccn2)c1	-50.6% (active)	10.7%	-50.6% (active)	8.26% (active)	10.5%	-40.3% (active)	-7.95% (active)	95%	-23.1% (active)	4.5% (active)	-45.3% (active)	-42.6% (active)	-45.2% (active)	4.17% (active)	4.02% (active)	0.125% (active)	-35.8% (active)	–	-23.8% (active)	–
CN1CCN(c2ccc(C(=O)/C=C/c3ccc(C#N)cc3)cc2)CC1	104%	82%	73.8%	61.8%	102%	83.5%	63.8%	103%	65.9%	90.5%	5.21% (active)	92%	127%	85%	86.6%	68.1%	79.9%	93.8%	80.8%	–
